# Screening data as filed in PubChem.
# C diff growth: blocks growth of Clostridium difficile | 0.25% of 86,000 active | growth activity, negative = inhibition, % at 16 µg/mL (by protocol) | AID 1259249 | Clostridium difficile clinical isolate growth, OD600, 24 h; stronger effect = lower value;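 active means mean growth activity at or below -80% and every replicate also at or below -80%; inconclusive means mean at or below -80% but some replicate above -80%; inactive means mean growth activity above -80%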;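 further: 0% = DMSO wells and -100% = levofloxacin 16 µg/mL wells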
# Pf Dd2 growth: inhibitors of Plasmodium falciparum Dd2 growth; activity change, % at 10 µM; 2.3% of 94,000 active; P. falciparum Dd2 growth, SYBR Green, 72 h; stronger effect = lower value; in the data active means activity change below about -80%; inconclusive means no clear call, values can overlap the other calls
# T cruzi growth-1: inhibitors of T. cruzi proliferation | T. cruzi beta-gal in NIH3T3, GalScreen luminescence, 90 h | 5.9% of 77,000 active | inhibition, % at 8.34 µM;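 active means mean inhibition above about 93%, with at least 55% of replicates each passing it, limit read from the data, passing the limit was not always enough; inconclusive means only one of those two conditions holds; inactive means neither condition holds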
# T cruzi growth-2: inhibitors of T. cruzi proliferation; shares compounds with T cruzi growth-1; T. cruzi beta-gal in NIH3T3, GalScreen luminescence, 90 h; inhibition, % at 8.35 µM; 72% of 5,600 active; AID 651739;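 active means mean replicate inhibition above about 95% and at least 55% of replicates individually reaching it, limit read from the data; inconclusive means only one of the two criteria is met; inactive means neither criterion is met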
# T cruzi growth-3: inhibitors of T. cruzi proliferation | shares compounds with T cruzi growth-1 | T. cruzi beta-gal in NIH3T3, GalScreen luminescence, 90 h | inhibition, % at 2.09 µM | 21% of 5,600 active;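 active means mean inhibition above about 95%, with at least 55% of replicates also reaching it, limit read from the data; inconclusive means meets just one of the two conditions; inactive means meets neither condition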;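 further: plate controls were neutral control median for no effect and positive control median for full effect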
# NIH3T3 tox: kills mouse NIH/3T3 fibroblasts. shares compounds with T cruzi growth-1. NIH/3T3 viability, CellTiter-Glo ATP luminescence, 90 h. cytotoxicity (signal decrease), % at 8.35 µM. 14% of 5,600 active. AID 651742;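 active means mean signal decrease across replicates above about 35% based on untreated-well scatter, with enough replicates individually passing, limit read from the data; inconclusive means no rule stated though some were filed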;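 further: 0% = median of neutral control wells and 100% = median of positive control wells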
# NIH3T3 tox 2: cytotoxicity in mouse NIH/3T3 fibroblasts; shares compounds with T cruzi growth-1; NIH/3T3 viability, CellTiter-Glo ATP luminescence, 90 h; inhibition, % at 24.9 µM; 56% of 5,600 active; AID 651744;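 active means mean loss of cell viability signal at or above a set limit, and enough replicates individually reaching it; inconclusive means meets only the mean limit or only the replicate share; inactive means meets neither condition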;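 further: 0% = median of neutral control wells and 100% = median of positive control wells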
# Active calls of the source: *; ? = inconclusive; · = not tested or not shown. Hits are enriched below; roughly 6.8% of the tested compounds scored in any of these assays.
SMILES,C diff growth,Pf Dd2 growth,T cruzi growth-1,T cruzi growth-2,T cruzi growth-3,NIH3T3 tox,NIH3T3 tox 2
N#Cc1cccc(-c2ccc([C@H]3[C@H](CO)N4CCCCN(C(=O)Nc5ccc(F)cc5)C[C@@H]34)cc2)c1,35,4,102*,104*,66,21,105*
O=C(Cc1ccccn1)NCC[C@H]1CC[C@@H](NS(=O)(=O)c2ccc(Cl)cc2)[C@@H](CO)O1,3,-13,-3,·,·,·,·
C[C@@H](NC(=O)C[C@@H]1C[C@H]2c3cc(NC(=O)Nc4ccccc4F)ccc3O[C@H]2[C@@H](CO)O1)c1ccccc1,3,8,·,·,·,·,·
COCc1cn(CC[C@@H]2CC[C@@H](NC(=O)c3ccncc3)[C@@H](CO)O2)nn1,·,2,127*,22,-29,-1,-13
Cc1noc(C)c1S(=O)(=O)Nc1cccc2c1O[C@H](CN(C)C(=O)Nc1cccc3ccccc13)[C@H](C)CN([C@@H](C)CO)C2=O,·,-9,9,·,·,·,·
C[C@@H]1CCCCO[C@H](CN(C)S(=O)(=O)c2ccccc2)[C@H](C)CN([C@@H](C)CO)C(=O)c2cc(NC(=O)Cc3ccccc3)ccc2O1,·,-20,·,·,·,·,·
COc1ccccc1NC(=O)N1CCCCN2[C@H](C1)[C@@H](c1ccc(-c3cccc(F)c3)cc1)[C@@H]2CO,25,-58,59,·,·,·,·
Cc1noc(C)c1NC(=O)Nc1ccc2c(c1)C(=O)N([C@@H](C)CO)C[C@@H](C)[C@@H](CN(C)Cc1ccc(C(=O)O)cc1)OCCCC[C@H](C)O2,-2,30,0,·,·,·,·
C[C@@H]1CCCCO[C@H](CN(C)C(=O)CCCN(C)C)[C@H](C)CN([C@H](C)CO)C(=O)c2cc(NC(=O)C3CCCCC3)ccc2O1,1,11,-5,·,·,·,·
CCNC(=O)Nc1ccc2c(c1)C(=O)N(C)[C@@H]1CC[C@@H](CC(=O)NCc3ccccc3F)O[C@H]1CO2,-5,-4,13,·,·,·,·
C[C@@H]1CN([C@@H](C)CO)C(=O)c2cc(NS(=O)(=O)c3ccccc3)ccc2O[C@@H]1CN(C)C(=O)Nc1ccccc1,6,4,-3,·,·,·,·
OC[C@H]1[C@H](c2ccc(-c3cccc(F)c3)cc2)[C@@H]2CN(CCC(F)(F)F)CCCCN12,54,-67,80,·,·,·,·
O=C(c1ccc(F)cc1)N1CC[C@H]2[C@H](CO)Nc3ccc(-c4ccccc4F)cc3[C@H]21,19,-30,55,·,·,·,·
COc1cccc(CNC(=O)C[C@@H]2C=C[C@H](NC(=O)C3CC3)[C@H](CO)O2)c1,2,20,·,·,·,·,·
COc1ccc(CNC(=O)N(C)C[C@H]2OCc3ccccc3-c3ccccc3C(=O)N([C@H](C)CO)C[C@H]2C)cc1,-2,18,63,·,·,·,·
COc1cccc(S(=O)(=O)N2CCC3(CC2)CN[C@@H](CO)c2c3c3ccc(OC)cc3n2C)c1,-2,-61,·,·,·,·,·
C[C@@H]1CCCCO[C@@H](CN(C)C(=O)CCCN(C)C)[C@@H](C)CN([C@H](C)CO)C(=O)c2cc(NS(=O)(=O)c3cn(C)cn3)ccc2O1,-11,67,-18,·,·,·,·
C[C@@H]1CN([C@H](C)CO)C(=O)c2cc(NC(=O)Cc3cn(C)c4ccccc34)ccc2O[C@@H]1CN(C)Cc1ccc2c(c1)OCO2,2,6,·,·,·,·,·
C[C@H]1CN([C@@H](C)CO)C(=O)c2cccc(NC(=O)c3ccc(-c4nccs4)cc3)c2O[C@H]1CN(C)Cc1ccc(C(=O)Nc2ccccc2N)cc1,-5,-91*,98*,102*,101*,22,56*
C[C@@H]1CN([C@H](C)CO)C(=O)c2cc(NS(=O)(=O)c3cn(C)cn3)ccc2O[C@@H]1CN(C)Cc1ccc(-c2ccccc2)cc1,-15,-7,15,·,·,·,·
COc1ccc2c3c(n(C)c2c1)[C@@H](CO)N(Cc1ccncc1)CC31CCN(C(=O)C2CCCC2)CC1,-5,-77,·,·,·,·,·
Cc1ccc(S(=O)(=O)Nc2ccc3c(c2)C(=O)N([C@H](C)CO)C[C@H](C)[C@H](CN(C)C(=O)Nc2cccc4ccccc24)O3)cc1,11,-62,38,·,·,·,·
CO[C@H]1CN(C)C(=O)c2cc(NS(=O)(=O)c3ccc(Cl)cc3)ccc2OC[C@H](C)NC[C@@H]1C,·,-13,-27,·,·,·,·
CCC(=O)N1CCCCN2[C@H](CO)[C@@H](c3ccc(C#CCOC)cc3)[C@@H]2C1,-6,0,100*,1,22,-2,14
CN1C(=O)c2cc(NC(=O)c3ccc(F)c(F)c3)ccc2OC[C@H]2O[C@H](CC(=O)N[C@H]3CCN(Cc4ccccc4)C3)CC[C@@H]21,11,·,108*,49,84,-15,-1
SMILES,C diff growth,Pf Dd2 growth,T cruzi growth-1,T cruzi growth-2,T cruzi growth-3,NIH3T3 tox,NIH3T3 tox 2
C[C@@H]1CN([C@H](C)CO)C(=O)c2cc(-c3ccc(C#N)cc3)cnc2O[C@H]1CN(C)CC1CCCCC1,10,8,·,·,·,·,·
O=C(c1ccccc1)N1CC[C@H]2[C@H](CO)Nc3ccc(C#Cc4cccc(F)c4)cc3[C@H]21,42,-34,122*,112*,79,10,39*
O=C(C1CCCC1)N1[C@H](CO)[C@H]2c3ccccc3N(S(=O)(=O)c3ccc(F)cc3)C[C@H]21,-5,-55,45,·,·,·,·
CN(C)C(=O)c1cccc(-c2ccc3c(c2)[C@@H]2[C@@H](CCN2S(=O)(=O)c2cn(C)cn2)[C@@H](CO)N3)c1,-8,16,?,103*,40,14,-9
CC(C)CC#Cc1ccc2c(c1)O[C@H](CN(C)C(=O)Cc1ccccc1)[C@H](C)CN([C@@H](C)CO)S2(=O)=O,1,-31,121*,99*,95,18,100*
CCC(=O)N1C[C@@H](C)[C@@H](OC)CN(C)C(=O)c2cc(NC(=O)COC)ccc2OC[C@@H]1C,·,23,·,·,·,·,·
CCCNC(=O)N1[C@@H](CO)[C@H](c2ccccc2)[C@@H]1CNC(=O)c1cccc(F)c1,-1,-45,102*,-3,12,-19,-2
O=C(CN1CCOCC1)N1CCCCN2[C@@H](CO)[C@H](c3ccc(C#Cc4ccccc4)cc3)[C@@H]2C1,-8,12,85,·,·,·,·
C[C@@H]1CCCCO[C@H](CN(C)S(=O)(=O)c2ccccc2)[C@H](C)CN([C@H](C)CO)C(=O)c2cc(NS(=O)(=O)c3ccc(Cl)cc3)ccc2O1,-7,-36,117*,100*,102*,17,4
COc1ccc(S(=O)(=O)N(C)C[C@H]2OCCCC[C@@H](C)Oc3ccc(NC(=O)Nc4cccc5ccccc45)cc3C(=O)N([C@@H](C)CO)C[C@@H]2C)cc1,3,-70,79,·,·,·,·
CO[C@@H]1CN(C)C(=O)c2cc(NC(=O)c3cccc(F)c3)ccc2OC[C@@H](C)N(C(C)=O)C[C@H]1C,·,·,32,·,·,·,·
C[C@H]1CN([C@@H](C)CO)S(=O)(=O)c2ccc(C3=CCCC3)cc2O[C@@H]1CN(C)S(=O)(=O)c1ccc(F)cc1,8,-42,123*,97*,101*,45*,10
OC[C@H]1[C@H](c2ccc(-c3ccccc3)cc2)[C@@H]2CN(CCC(F)(F)F)CCCCN12,21,-65,106*,100*,75,65*,102*
CC(=O)N1CCCCN2[C@H](CO)[C@@H](c3ccc(-c4ccc(F)cc4)cc3)[C@H]2C1,-14,22,-8,·,·,·,·
